Measured values as given in PubChem BioAssay.
“And” between values parts separate entries of the source, which are not always exact repeats. Equal entries are not always repeated. Inconclusive results are not listed. For some of these results: Potency and affinity values are given separately. The source made the active and inactive calls. Unless noted, how the calls were made is not given here.

Assays:
[1] = target: ATP-dependent translocase ABCB1 (Homo sapiens) (UniProt P08183); test: P-glycoprotein substrate transport blockade – cell-based (AID 377; in the data active means fluorescence slope change above about 50%); conditions: MDR1-expressing cells, fluorescent substrate accumulation slope; stronger effect = higher value; concentration not given here
ATP-dependent translocase ABCB1 (Homo sapiens), sequence (P08183 whole entry, looked up): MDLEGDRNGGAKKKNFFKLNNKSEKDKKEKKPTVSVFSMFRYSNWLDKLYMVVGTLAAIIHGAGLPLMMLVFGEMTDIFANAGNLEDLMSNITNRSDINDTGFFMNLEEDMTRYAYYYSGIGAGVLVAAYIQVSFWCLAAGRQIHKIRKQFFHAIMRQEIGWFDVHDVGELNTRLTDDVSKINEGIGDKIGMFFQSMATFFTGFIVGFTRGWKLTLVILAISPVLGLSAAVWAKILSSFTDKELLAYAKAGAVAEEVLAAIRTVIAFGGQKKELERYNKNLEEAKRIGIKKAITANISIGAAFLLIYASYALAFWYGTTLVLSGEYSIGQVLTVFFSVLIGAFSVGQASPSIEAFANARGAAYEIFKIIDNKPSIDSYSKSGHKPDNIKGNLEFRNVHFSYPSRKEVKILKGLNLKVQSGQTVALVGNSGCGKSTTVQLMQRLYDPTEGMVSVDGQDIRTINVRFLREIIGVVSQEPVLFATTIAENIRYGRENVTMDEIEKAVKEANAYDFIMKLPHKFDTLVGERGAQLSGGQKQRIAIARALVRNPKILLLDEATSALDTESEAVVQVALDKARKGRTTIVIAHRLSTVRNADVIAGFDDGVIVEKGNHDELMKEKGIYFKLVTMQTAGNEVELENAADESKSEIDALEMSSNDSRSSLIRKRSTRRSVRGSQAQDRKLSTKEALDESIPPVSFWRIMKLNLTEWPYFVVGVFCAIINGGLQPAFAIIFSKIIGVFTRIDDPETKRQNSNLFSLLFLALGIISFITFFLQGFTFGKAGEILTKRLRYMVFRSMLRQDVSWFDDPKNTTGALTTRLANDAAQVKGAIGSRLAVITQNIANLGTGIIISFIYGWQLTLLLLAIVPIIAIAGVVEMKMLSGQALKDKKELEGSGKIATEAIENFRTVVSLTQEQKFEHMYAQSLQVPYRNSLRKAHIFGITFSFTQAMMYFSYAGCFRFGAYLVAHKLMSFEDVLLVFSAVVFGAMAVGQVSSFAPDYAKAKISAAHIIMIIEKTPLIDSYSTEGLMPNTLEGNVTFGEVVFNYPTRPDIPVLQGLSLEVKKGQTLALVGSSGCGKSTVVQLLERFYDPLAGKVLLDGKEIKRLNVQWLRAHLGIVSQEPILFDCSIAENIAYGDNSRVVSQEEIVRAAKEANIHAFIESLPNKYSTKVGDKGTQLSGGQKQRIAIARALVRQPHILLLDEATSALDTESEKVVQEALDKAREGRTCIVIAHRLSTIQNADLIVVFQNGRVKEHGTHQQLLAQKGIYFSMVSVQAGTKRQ

[2] = blockers of polyQ-driven CASP3 activation – cell-based (AID 1583); conditions: polyglutamine-induced caspase-3 activation, cell assay; stronger effect = higher value;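 tested at 10 µM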
[3] = yeast 75Q aggregation reduction – 75Q-TubU reporter (AID 1593); conditions: Yeast 75Q polyglutamine aggregation reporter
[4] = restoration of touch response, mutant HTT neurons – whole organism, C. elegans mechanosensory neurons, N-terminal huntingtin (AID 1599); conditions: C. elegans polyQ-huntingtin mechanosensory neurons, stronger effect = higher value
[5] = blockers of cytochrome c efflux from mitochondria – biochemical, purified mitochondria (AID 1603); conditions: stronger effect = lower value;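 further: mouse liver mitochondria challenged with calcium chloride; signal normalized to the plate average as 100%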
[6] = polyglutamine aggregate formation blockers (AID 1604); conditions: polyglutamine-induced protein aggregation inhibition assay; stronger effect = higher value; tested at 2.5 µM
[7] = glutamate transport activators, MN-1 cells, MN-1 cell line (AID 1612); conditions: MN-1 motor neuron cells, stronger effect = higher value;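 further: tested at 1 µM final; 0% = mean of DMSO vehicle wells on each plate; positive means more glutamate uptake than control and negative means less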
[8] = GFP-Q80 aggregate reduction, neuronal-like cells, cell-based, NGF-treated PC12, GFPQ80 (AID 1614); conditions: PC12 NGF-treated GFP-polyQ80 inclusion reduction;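 further: lower means fewer inclusions and 0 means no inclusions at all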
[9] = 75Q-TubH aggregate inhibition, S. cerevisiae, yeast (AID 1616); conditions: S. cerevisiae 75Q-TubH polyglutamine aggregation suppression; stronger effect = higher value
[10] = compounds altering viability of human ES cells (AID 493140); conditions: human embryonic stem cell survival screen; stronger effect = higher value;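 further: cells exposed to compounds for four days before counting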
[11] = compounds altering circadian rhythm period length – cell-based, LOPAC library, luminescence reporter (AID 2774); conditions: circadian reporter cells, at 7 µM, actives lie on both sides;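 further: values are relative to mean of DMSO wells on each plate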

SMILES	fluorescence slope change [1]	inhibition [2]	score [3]	rescue above control [4]	cytochrome c release ratio [5]	inhibition of aggregation [6]	glutamate uptake change [7]	inclusion score [8]	aggregation suppression score [9]	survival [10]	period change [11]
CCCCN(CCCC)CCCOC(=O)c1ccc(N)cc1	85.2% (active)	5.65%	1.13	-6.3	0.76	39.2%	-0.54%	2	1.28	2.17 (inactive)	
CCN(CCCCOC(=O)c1ccc(OC)c(OC)c1)C(C)Cc1ccc(OC)cc1 (stereo not drawn)	-44.1% (inactive)	24.4%	1.51	1.7	0.92	65.1%	1.65%	2	1.35	13.9 (inactive)	
OC(CCN1CCCCC1)(c1ccccc1)c1ccccc1	18.2% (inactive)	19.5%	1.21	10.4	1.45	65%	-4.45%	2	1.43	3.42 (inactive)	
COc1ccc(NS(=O)(=O)c2ccc(N)cc2)nn1	-40.8% (inactive)	24%	1.56	12.3	0.95	-3.03%	8.78%	2	1.18		
CCCCC1(COC(=O)CCC(=O)O)C(=O)N(c2ccccc2)N(c2ccccc2)C1=O	4.7% (inactive)	9.48%	1.11	9.03	1.09	57.1%	-2.57%	2	0.747	3.58 (inactive)	
NS(=O)(=O)c1cc2c(cc1Cl)NC(C(Cl)Cl)NS2(=O)=O (stereo not drawn)	24.8% (inactive)	12.2%	1.03	12.5	1.13	79.6%	-0.6%	2	1.17	3.33 (inactive)	
CN(C)CCC(c1ccccc1)c1ccccn1 (stereo not drawn)		12.1%	1.44	-9.39	1	-15.2%	24.1%	2	1.23	15 (inactive)	-0.08 h (inactive)
CC1CCc2cc(F)cc3c(=O)c(C(=O)O)cn1c23 (stereo not drawn)	50.2% (active)	4.46%	1.12	-5.46	1.29	44.4%	3.94%	2	0.905	26.8 (inactive)	
Cc1ccnc(NS(=O)(=O)c2ccc(N)cc2)n1	18.7% (inactive)	3.68%	0.98	11.1	0.88	38%	-29.5%	2	1.19	6.5 (inactive)	
O=C(O)c1ccccc1C(=O)Nc1ccc(S(=O)(=O)Nc2nccs2)cc1	52.9% (active)	-4.35%	1.11	-3.35	0.81	12.9%	2.49%	2	1.17	11.2 (inactive)	
CCC1(C)CC(=O)NC1=O (stereo not drawn)		3.06%	1.25	1.02	1.3	4.76%	-2.95%	2	1.06	28.8 (inactive)	0.01 h (inactive)
CC(=O)Nc1ccc(O)cc1	29.1% (inactive)	-1.78%	1.1	12.7	1.05	74.9%	-4.6%	2	1.73	5.25 (inactive)	
CCN(CC)CCOC(=O)C(Cc1cccc2ccccc12)CC1CCCO1 (stereo not drawn)	91.9% (active)	-17.5%	1.25	1.39	1.11	22.2%	-20.3%	2	1.03	5.33 (inactive)	
O=C(Cn1ccnc1[N+](=O)[O-])NCCO	10% (inactive)	-0.7%	1.21	-3.38	0.82	62.1%	16.4%	2	0.925	5.17 (inactive)	
C[N+]1(CCCCC[N+]2(C)CCCC2)CCCC1		-38.1%	1.14	1.54	0.89	49%	1.85%	2	1.31	22.2 (inactive)	0.04 h (inactive)
CCN(CC)CCNC(=O)c1cc(Br)c(N)cc1OC	8.5% (inactive)	15.4%	1.41	5.76	0.92	24.2%	-4.45%	2	1.35	5.42 (inactive)	
CCOc1ccc(Cc2nccc3cc(OCC)c(OCC)cc23)cc1OCC	86.8% (active)	34.8%	1.54	-2.91	1.13	-10.6%	33.7%	2	1.07	5.17 (inactive)	
COc1ccccc1OCC(O)CO (stereo not drawn)	12.6% (inactive)	-27.7%	0.87	-10.8	1.15	58.9%	-12.9%	2	0.924	4.75 (inactive)	
CC(C)(Oc1ccc(CCNC(=O)c2ccc(Cl)cc2)cc1)C(=O)O	88.6% (active)	-1.59%	1.19	-10.8	0.96	61%	8.93%	2	1.44	15.2 (inactive)	
Cc1ccc(C(=O)c2ccc(CC(=O)O)n2C)cc1	69.6% (active)	3.78%	1.04	-3.75	1.04	23.8%	12.3%	2	0.801	3.83 (inactive)	
NS(=O)(=O)c1cc(C(=O)O)c(NCc2ccco2)cc1Cl	19.9% (inactive)	10.9%	1.37	-8.35	0.82	3.24%	-10.7%	2	0.957	10.1 (inactive)	
O=C(O)c1ccccc1Nc1cccc(C(F)(F)F)c1	92.3% (active)	-0.73%	-0.37	3.52	1.3	73.1%	-15.4%	2	-0.092	25.2 (inactive)	

SMILES	fluorescence slope change [1]	inhibition [2]	score [3]	rescue above control [4]	cytochrome c release ratio [5]	inhibition of aggregation [6]	glutamate uptake change [7]	inclusion score [8]	aggregation suppression score [9]	survival [10]	period change [11]
CCOC(=O)[C@H](CCc1ccccc1)N[C@@H](C)C(=O)N1CCC[C@H]1C(=O)O	54.7% (active)	21.1%	1.21	6.04	1.13	72.2%	-6.34%	2	1.1		
CCn1cc(C(=O)O)c(=O)c2cnc(N3CCCC3)nc21	55.2% (active)	-13.1%	0.98	7.28	1.33	85.9%	-9.95%	2	1.27	4.5 (inactive)	
CC(C(=O)O)c1ccc(C(=O)c2cccs2)cc1 (stereo not drawn)	12.2% (inactive)	7.38%	0.92	-0.97	1.35	91.6%	15.6%	2	0.589	6.67 (inactive)	
CC(=O)NO	25.2% (inactive)	31.8%	1.13	-5.59	0.77	58.3%	11.3%	2	1.09		
NC(N)=NCCN1CCCCCCC1	125% (active)	22.4%	1.49	-4.52	1.17	35.2%	-19.4%	2	1.06	13.9 (inactive)	
Nc1cc(-c2ccncc2)c[nH]c1=O	8.3% (inactive)	-0.86%	1.14	4.19	0.91	17.8%	12.5%	2	1.17	2.67 (inactive)	
CCOc1ccc(NC(C)=O)cc1	5.5% (inactive)	-10.9%	0.84	-2.44	0.87	-59.3%	-13.8%	1.5	0.296	8.75 (inactive)	
NCC1CCC(C(=O)O)CC1 (stereo not drawn)	64.7% (active)	-11.3%	1.25	8.04	0.77	74.7%	10.5%	2	1.21	17.8 (inactive)	
CN(C)C(=O)Oc1cccc([N+](C)(C)C)c1		15.7% and 16.9%	1.16 and 1.39	10.4 and -12.8	0.9 and 1.01	74.6% and 38%	-18.8% and 13.6%	2	0.695 and 1.29	12.1 (inactive)	0.06 h (inactive)
c1ccc(CN(CC2=NCCN2)c2ccccc2)cc1	118% (active)	9.99%	1.33	-13.1	1.08	71.4%	16%	2	1.29	15 (inactive)	
CN1CCC(OC(c2ccccc2)c2ccccc2)CC1	7.9% (inactive)	-34.9%	1.74	-9.83	1.09	81.6%	17.3%	2	1.27	4.58 (inactive)	
Cc1c(N(C)CS(=O)(=O)O)c(=O)n(-c2ccccc2)n1C	12.6% (inactive)	-33.9%	1.22	6.62	0.55	94.4%	-8.12%	2	1.09	3.25 (inactive)	
CC(=O)NS(=O)(=O)c1ccc(N)cc1		11.3%	1.36	-14.1	1.02	48.5%	16.9%	2	1.16	17.3 (inactive)	
Cc1cc(NC(=O)C2=C(O)c3ccccc3S(=O)(=O)N2C)no1		49.9%	0.18	-11.8	1.04	72.2%	11.8%	2	-0.565	12.4 (inactive)	
CCCc1ncc(C[n+]2ccccc2C)c(N)n1		-2.36%	1.6	-0.43	0.95	84.8%	5.76%	1.5	0.986	8.58 (inactive)	
COc1ccc2cc3[n+](cc2c1OC)CCc1cc2c(cc1-3)OCO2		-15.4%	0.32	10.8	0.96	65.2%	15.2%	2	0.27	0.5 (inactive)	
O=C(O)CCC(=O)Nc1ccc(S(=O)(=O)Nc2nccs2)cc1	2.1% (inactive)	-5.43%	1.2	-4.64	0.78	100%	14.7%	2	1.1	6.17 (inactive)	
O=C(COc1ccc(Cl)cc1)N1CCN(Cc2ccc3c(c2)OCO3)CC1	134% (active)	60.9%	1.15	29.5	1.17	63.9%	0.58%	2.5	1.39	7.17 (inactive)	
NCCCC[C@H](N[C@@H](CCc1ccccc1)C(=O)O)C(=O)N1CCC[C@H]1C(=O)O	60.6% (active)	-0.18%	0.98	-7.67	1.03	45.6%	1.96%	2	0.836	16.8 (inactive)	
CC(=O)Nc1ccc(OCC(O)CNC(C)C)cc1 (stereo not drawn)	57.7% (active)	19.6%	1	6.87	0.77	66.7%	-0.19%	2	1.1	20.5 (inactive)	
CCn1cc(C(=O)O)c(=O)c2cc(F)c(N3CCNCC3)nc21	3.6% (inactive)	-8.5%	1.5	0.62	0.92	-1.85%	-7.7%	2	1.11	13.2 (inactive)	
CC(C)(Sc1cc(C(C)(C)C)c(O)c(C(C)(C)C)c1)Sc1cc(C(C)(C)C)c(O)c(C(C)(C)C)c1	6.4% (inactive)	-32.2%	0.29	-10.5	0.46	23.1%	-0.51%	2	0.634	7.33 (inactive)	
